MITF inh: blocks human microphthalmia-associated transcription factor | AlphaScreen MITF homodimerization, bead proximity signal | AID 1259374 | 0.91% of 650,000 active | inhibition, % at 2.6 µM; in the data active = inhibition above about 50%;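 note: 0% = vehicle wells with protein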
Target sequence (O75030 whole entry, looked up): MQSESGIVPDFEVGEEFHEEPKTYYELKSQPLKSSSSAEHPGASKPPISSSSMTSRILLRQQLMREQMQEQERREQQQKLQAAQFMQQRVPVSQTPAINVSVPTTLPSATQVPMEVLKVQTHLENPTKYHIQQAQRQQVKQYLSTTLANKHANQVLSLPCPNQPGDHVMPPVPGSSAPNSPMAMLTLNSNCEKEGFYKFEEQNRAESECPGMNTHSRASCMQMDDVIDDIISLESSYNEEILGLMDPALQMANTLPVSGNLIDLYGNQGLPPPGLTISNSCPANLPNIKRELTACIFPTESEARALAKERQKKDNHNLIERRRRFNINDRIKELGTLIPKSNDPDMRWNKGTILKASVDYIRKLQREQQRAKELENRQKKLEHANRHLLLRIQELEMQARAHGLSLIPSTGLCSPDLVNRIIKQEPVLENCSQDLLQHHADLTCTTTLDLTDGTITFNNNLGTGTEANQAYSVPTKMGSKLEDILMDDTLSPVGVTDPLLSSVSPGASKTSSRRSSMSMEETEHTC
GPR151 activ: human GPR151 activation | PathHunter beta-arrestin GPR151 cells, luminescence | Q8TDV0 | 1% of 650,000 active | activation, % at 11.2 µM; in the data active = activation above about 4.9%;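 note: 0% = median of compound wells and 100% = cells with positive control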
FBW7 act: activators of human E3 ligase FBW7 | Q969H0 | AlphaScreen FBW7–phospho-cyclin E peptide binding, activator screen | normalized activity (activation), % at 26.1 µM | 0.13% of 650,000 active | AID 1259310; in the data active = normalized activity above about 1.9%;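 note: purified mutant Fbw7 with reduced substrate affinity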
TEAD-YAP block: TEAD-YAP interaction inhibition; HEK-TIYL cells, TEAD-Gal4/YAP UAS-luciferase luminescence; inhibition, % at 9.12 µM; 1.4% of 640,000 active; in the data active = inhibition above about 32%;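 note: 0% = median of test compound wells and 100% = reference inhibitor wells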
* = called active by the depositor; nt = no result shown; ! = not active in a repeat. Only some compounds are listed: those with a hit (about 3.5% of all), similar ones and a draw of the others.

SMILES	MITF inh	GPR151 activ	FBW7 act	TEAD-YAP block
CCOCCOC(=O)c1[nH]c2c(c1C)C(=O)CC(c1ccc(OCC)cc1)C2 (stereo not drawn)	4	0	0	6
Cc1cc(/C=N/Nc2ncnc(N)c2[N+](=O)[O-])c(C)n1-c1ccccc1	16	-8	-1	83*
CN(C)[C@H]1N(C(=O)c2cccc([N+](=O)[O-])c2)N=C2c3ccccc3S(=O)(=O)N21	11	-1	0	2
Fc1cnc(N/N=C/c2ccc(Cl)cc2Cl)nc1N1CCOCC1	-13	-1	-1	-29
Cc1cc(NC(=O)c2ccc(N3CCCCS3(=O)=O)cc2)ccc1Br	20	0	0	10
CC1CCCN(c2cc(NCC(=O)O)c3c4c(onc24)-c2ccccc2C3=O)C1 (stereo not drawn)	59*	-1	-1	67*
COc1ccc2nc(Nc3nc(-c4ccccn4)cs3)sc2c1	51*	1	-2	49*
CC(=O)Nc1ccc(Nc2nc(-c3cccc(N)c3)nc3c2ncn3C(C)C)cc1	11	-1	0	38*
CCCCCCC(=O)OC1CCC2(C)C(=CCC3C2CCC2(C)C(C(C)CCCC(C)C)CCC32)C1 (stereo not drawn)	2	-1	0	5
CC(NC(N)=O)C(=O)OCc1ccc(C(C)(C)C)cc1 (stereo not drawn)	5	0	0	8
Cc1cc(N2CCCC(CCC(=O)NCc3ccccc3F)C2)nc(N(C)C)n1 (stereo not drawn)	-6	-1	0	-5
O=C(N/N=C/c1ccco1)c1cc(Cl)ccc1O	2	-1	0	-16
Cc1cccn2cc(-c3ccc(NC(=O)C(C)(C)C)cc3)nc12	-13	-4	0	64*
O=C(NC1CC1)c1ccc(-c2nc(NCc3nc4ccccc4[nH]3)c3ncn(-c4ccsc4)c3n2)cc1	7	3	0	87*
Nc1cccc(-c2nc(NCCCN3CCCC3=O)c3ncn(CCN4CCCC4=O)c3n2)c1	1	2	0	0
O=[N+]([O-])c1ccc(Sc2nnnn2-c2ccccc2)c(Cl)c1	21	0	0	34*
Cc1cc2nc(/C(C#N)=C\c3cc4c(cc3[N+](=O)[O-])n(C)c(=O)n4C)[nH]c2cc1C	4	0	0	1
COc1ccc(CCNc2cc(-c3cccc(N)c3)nc(N)n2)cc1	13	1	0	35*
Cc1cccc(C(=O)NCc2n[nH]c(=S)n2-c2ccc(Br)cc2)c1	6	2	0	-4
CCS(=O)(=O)Nc1ccc(-c2cn3c(C)csc3n2)cc1	0	2	0	33*
CSc1ncc(C(=O)Nc2ccc(C)cc2)c(C)n1	5	1	0	-19
O=C(Nc1nc2ccccc2[nH]1)c1ccc([N+](=O)[O-])cc1Cl	3	-6	0	18
O=c1[nH]c(CCl)nc2sc(-c3ccccc3)cc12	5	-2	0	33*
Cn1c2c(c(=O)n(C)c1=O)C(c1ccccc1)C1=C(CC(C)(C)CC1=O)N2 (stereo not drawn)	10	3	0	10
COc1ccc(CCNc2cc(-c3ccccc3)ncn2)cc1	5	0	1.9*	-5
SMILES	MITF inh	GPR151 activ	FBW7 act	TEAD-YAP block
CC1=C(C(=O)OC(C)C)C(c2ccncc2)C2=C(CC(c3ccccc3)CC2=O)N1 (stereo not drawn)	8	0	2.1*!	9
CCN=C1S/C(=C\c2ccc(-c3cccc(C(=O)O)c3)o2)C(=O)N1CC	8	1	0	34*
COC(=O)C1CCCCN1C(=O)CC1(c2cccc(F)c2)CC(=O)N(C)C1=O (stereo not drawn)	-9	0	0	11
CN(C)/C=C1/C(=O)N(c2nc3ccccc3s2)N=C1c1ccccc1	0	0	0	5
Cc1cc(-c2cnc(C)nc2C2CCCN(Cc3ccncc3)C2)on1 (stereo not drawn)	36	0	0	-13
CCOC(=O)c1c(NC(=O)C(CC)OC(=O)/C=C/c2ccco2)sc2c1CCCC2 (stereo not drawn)	-7	2	0	13
Cc1nc2ccccn2c1C(=O)N1CCN(c2cccc(C(F)(F)F)c2)CC1	3	5	0	58*
C/C(CC(=O)Nc1ccccc1C#N)=N\NC(=O)c1ccncc1	9	1	1.9*	6
CC(=O)Nc1ccc(Nc2nc(N3CCN(c4ccccn4)CC3)ncc2C)cc1	17	1	0	49*
COc1cc(Nc2nc(-c3ccc(C(N)=O)cc3)nc3c2ncn3C(C)C)cc(OC)c1OC	16	1	0	41*
c1ccc(-c2cn3c(ccc4ccccc43)n2)cc1	3	-5	0	85*
FC(F)(F)c1ccc(Nc2nc(Nc3ccc4c(c3)OCO4)c3[nH]cnc3n2)cc1	8	-1	0	1
Cc1ccc(N=c2c([N+](=O)[O-])nn(-c3ccc4c(c3)OCCO4)n2O)c(Cl)c1	-4	1	0	47*
CCOC(=O)c1c(NC(=O)COc2ccc(F)cc2F)sc2c1CCCCC2	3	0	0	-3
CC1(C)[C@@H](O)CC[C@]2(C)[C@H]3C(=O)C=C4[C@@H]5C[C@@](C)(C(=O)O)CC[C@]5(C)CC[C@@]4(C)[C@]3(C)CC[C@@H]12	-12	-1	0	9
COc1ccc(CCC(=O)NCC2Cc3cc(-c4nc(C)cnc4C)ccc3O2)cc1OC (stereo not drawn)	-4	0	0	16
O=C(Nc1nc(-c2csc(NC(=O)c3ccco3)n2)cs1)c1ccco1	12	3	0	14
NCCCC[C@@H]1NC(=O)[C@H]2CN(C(=O)NCc3ccccc3)CCN2C1=O	-12	0	0	-1
CCC(=O)Nc1ccc(-c2cn3ccccc3n2)cc1	3	-5	0	40*
COc1ccc2nc(NC(=O)c3cccs3)sc2c1	-4	-8	0	44*
N#Cc1c(NC(=O)c2cccc3ccccc23)sc2c1CCCC2	-5	0	0	43*
Nc1ccc(C(=O)Nc2ccc3nc(-c4ccccc4)[nH]c3c2)cc1	-15	3	0	-37
O=C(CSc1nnnn1-c1ccc(F)cc1F)Nc1ccc2c(c1)OCCO2	3	-1	0	38*
CC1CN(C(=S)NCc2ccco2)CC(C)O1 (stereo not drawn)	11	0	0	4
CCOc1cc(/C=N/NC(=O)c2cc(O)c(O)c(O)c2)ccc1O	82*	1	0	-4
CC(C)(C)c1cc(N2C(=O)C(=O)/C(=C(/O)c3ccc(Br)cc3)C2c2cccc([N+](=O)[O-])c2)no1 (stereo not drawn)	-9	0	0	-12
